Source: PubChem
This excerpt belongs to a sample that is enriched for hits.
NOMO-1 viab: STK33 inhibitor candidate reducing NOMO-1 cell viability. NOMO-1 AML viability, CellTiter-Glo luminescence, 72 h. inhibition, % (test concentration not listed). 37,000 compounds, 7.5% hits. AID 2330; in the data active = inhibition above about 80%; inconclusive = no clear call, values can overlap the other calls
STK33 kin inh: blocks human STK33 kinase activity | AID 2322 | ADP-Glo luminescence, MBP substrate | inhibition, % at 12.5 µM | 27,000 compounds, 0.44% hits | Q9BYT3; in the data active = inhibition above about 20%; inconclusive = no clear call, values can overlap the other calls
Target sequence (Q9BYT3 whole entry, looked up): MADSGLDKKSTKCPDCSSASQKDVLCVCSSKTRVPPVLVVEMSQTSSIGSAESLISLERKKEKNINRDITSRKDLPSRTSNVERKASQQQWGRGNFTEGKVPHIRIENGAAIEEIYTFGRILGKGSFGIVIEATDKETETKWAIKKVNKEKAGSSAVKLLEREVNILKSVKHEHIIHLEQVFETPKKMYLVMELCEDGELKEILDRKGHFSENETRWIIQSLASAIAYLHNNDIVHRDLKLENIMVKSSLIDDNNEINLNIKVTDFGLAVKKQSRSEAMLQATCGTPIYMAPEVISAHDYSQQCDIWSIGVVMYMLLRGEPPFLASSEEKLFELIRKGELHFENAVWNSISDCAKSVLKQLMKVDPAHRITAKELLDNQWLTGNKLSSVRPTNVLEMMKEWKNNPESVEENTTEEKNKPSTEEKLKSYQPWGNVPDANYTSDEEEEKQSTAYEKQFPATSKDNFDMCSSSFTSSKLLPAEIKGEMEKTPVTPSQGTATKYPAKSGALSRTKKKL
PD-1 reverse act: activators reversing PD-1 mediated T-cell inhibition; AID 2316; 29,000 tested, under 10 active; primary human CD4 T cells, PD-L1 beads, CellTiter-Glo 96 h; activation, % (concentration not given with the values); call rule not given here;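 also: 0% = median vehicle wells and 100% = positive control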
An asterisk follows results filed as active; ? = inconclusive; nt = no result given.

SMILES	NOMO-1 viab	STK33 kin inh	PD-1 reverse act
CN(C)c1ccc(/C=C2/C(=O)Nc3ccccc32)cc1	40.1	33.7*	-0.1
C[C@@H]1CN([C@@H](C)CO)C(=O)Cc2cc(NC(=O)Nc3cccc4ccccc34)ccc2O[C@@H]1CN(C)Cc1ccc(Cl)c(Cl)c1	128.6*	4.5	-5.3
CC(C)(C)c1cc(/C=C(\C#N)C(N)=S)cc(C(C)(C)C)c1O	117.7*	11.7	nt
CCCC1CCC(c2ccc(OC(=O)c3cccnc3)cc2)CC1 (stereo not drawn)	54.5	nt	0.1
O=C(NCCCN1CCOCC1)c1cnn2c(C(F)F)cc(-c3ccccc3)nc12	23.5	2.1	nt
COc1cccc2sc(=NC(=O)CC34CC5CC(CC(C5)C3)C4)n(C)c12	-1.6	nt	1.7
CCN(CC(=O)Nc1ccccc1F)S(=O)(=O)c1ccc2ccccc2c1	-9.3	0.0	nt
C[C@H]1CN([C@@H](C)CO)C(=O)c2cccc(NC(=O)C3CCCCC3)c2O[C@@H]1CN(C)C(=O)Nc1ccc(C(F)(F)F)cc1	15.4	nt	-0.8
CC(C)(CO)NC(=S)NCC1CCCO1 (stereo not drawn)	-4.0	-1.2	-5.4
CC1=CC(C)(C)N(Cc2ccccc2)c2ccccc21	59.3	nt	-0.7
Cc1ccc(C)c(-n2nnnc2SCC(=O)Nc2ccc(F)cc2)c1	15.4	1.0	-1.1
C=C1CCC2C(C)(CO)CCCC2(C)C1CC/C(C)=C/C(=O)O (stereo not drawn)	nt	-7.1	nt
Cc1cccc(-n2c(N)cc(=O)nc2SCC(=O)Nc2sc3c(c2C#N)CCCCCC3)c1	38.9	-0.9	-9.4
C[C@H](CO)N1C[C@H](C)[C@H](CN(C)Cc2ccc(Cl)c(Cl)c2)Oc2ccc(NC(=O)C3CCCCC3)cc2C1=O	36.5	-0.1	-2.2
COc1cc(/C=C/C(=O)CC(=O)/C=C/c2ccc(O)c(OC)c2)ccc1O	106.7*	117.1*	nt
O=S(=O)(N[C@@H]1CCN(Cc2ccc(OCCO)cc2)C1)c1cc(Cl)ccc1Cl	nt	-3.8	nt
COc1c(S(=O)(=O)N2CCCN(S(=O)(=O)c3ccc(Cl)c(Cl)c3OC)CC2)ccc(Cl)c1Cl	12.0	2.7	-1.4
C[C@H](CO)N1C[C@H](C)[C@H](CN(C)Cc2ccc(Cl)c(Cl)c2)Oc2ccc(NC(=O)Nc3ccc(C(F)(F)F)cc3)cc2C1=O	124.7*	nt	-0.5
C[C@H](CO)N1C[C@H](C)[C@H](CN(C)Cc2ccccc2)Oc2ccc(NS(=O)(=O)c3ccccc3)cc2CC1=O	45.1	0.8	1.9
CC1(C)CC[C@]2(C(=O)O[C@@H]3O[C@H](CO)[C@@H](O)[C@H](O)[C@H]3O)CC[C@]3(C)C(=CCC4[C@@]5(C)C[C@@H](O)[C@H](O)[C@@](C)(COC(=O)c6cc(O)c(O)c(O)c6)C5[C@H](O)C[C@]43C)[C@@H]2C1 (stereo partly drawn)	108.7*	8.9	-1.1
CCN(CC)c1cc(-c2cccs2)nc(SCC(=O)c2cccs2)c1C#N	122.1*	nt	-1.9
Cc1ccc(S(=O)(=O)c2nc(-c3ccccc3)oc2NCCN2CCOCC2)cc1	-3.8	-0.3	nt
Cc1ccc(S(=O)(=O)N(C)C[C@@H]2Oc3c(NC(=O)Nc4ccc(C(F)(F)F)cc4)cccc3C(=O)N([C@@H](C)CO)C[C@H]2C)cc1	34.7	nt	0.5
C[C@@H]1CC[C@]2(C(=O)O[C@@H]3O[C@H](CO)[C@@H](O)[C@H](O)[C@H]3O)CC[C@]3(C(=O)O)C(=CCC4[C@@]5(C)CC[C@H](OC6OC[C@@H](O)[C@H](O)[C@H]6O)C(C)(C)C5CC[C@]43C)C2[C@H]1C (stereo partly drawn)	-2.6	-3.0	0.7
Cc1ccc(S(=O)(=O)Nc2ccc3c(c2)CC(=O)N([C@H](C)CO)C[C@@H](C)[C@H](CN(C)CC2CCCCC2)O3)cc1	83.6*	-0.5	0.9
SMILES	NOMO-1 viab	STK33 kin inh	PD-1 reverse act
COc1ccc(C(=O)Oc2ccc(C)c3c2C(=O)OC(C)C3)c2c1C(=O)OC(C)C2 (stereo not drawn)	-13.0	-1.8	1.0
CCOC(=O)CNC(=O)c1cc2nc(-c3ccc(Cl)s3)cc(C(F)(F)F)n2n1	13.2	-2.0	-7.3
Cc1ccc(S(=O)(=O)Nc2cc(Cl)c(O)c(Sc3nc(C)cc(C)n3)c2)cc1	-17.4	-1.8	nt
COc1ccc(S(=O)(=O)N(C)C[C@@H]2Oc3ccc(NC(=O)Nc4ccc(C(F)(F)F)cc4)cc3C(=O)N([C@H](C)CO)C[C@@H]2C)cc1	105.0*	-5.0	-1.1
C[C@@H]1CN([C@@H](C)CO)C(=O)c2cccc(NC(=O)CCCCCC(=O)Nc3ccccc3N)c2O[C@@H]1CN(C)Cc1ccc(Cl)c(Cl)c1	126.3*	nt	-0.3
CCOC(=O)C1CCCCN1Cc1ccc(OC)c(O)c1 (stereo not drawn)	25.4	-1.8	nt
O=c1cc(-c2ccccc2)oc2cc(O)ccc12	-6.9	16.5	-0.6
CC1(C)C=Cc2c(c3occc3c3oc(-c4ccccc4)cc(=O)c23)O1	94.8*	nt	1.0
Cc1cccc2c1N(C)C(=O)C2(O)CC(=O)c1ccco1 (stereo not drawn)	84.4*	-3.8	-1.1
O=C(CC1(O)C(=O)N(Cc2ccc(Cl)cc2)c2ccc(Cl)cc21)c1ccco1 (stereo not drawn)	113.9*	1.1	2.1
COc1ccc(NC(=O)CSc2nnc(-c3ccncc3)o2)cc1	-8.8	0.2	4.8
C[C@H]1CN([C@@H](C)CO)C(=O)Cc2cc(NC(=O)CCC(F)(F)F)ccc2O[C@H]1CN(C)Cc1ccc(Cl)c(Cl)c1	14.3	0.0	nt
COc1ccc(CN(C)C[C@H]2Oc3ccc(NC(=O)Nc4ccc(C(F)(F)F)cc4)cc3C(=O)N([C@@H](C)CO)C[C@H]2C)cc1	125.8*	nt	-6.2
C[C@H]1CN([C@@H](C)CO)C(=O)Cc2cc(NC(=O)Nc3ccc(C(F)(F)F)cc3)ccc2O[C@H]1CN(C)Cc1ccc(C(=O)Nc2ccccc2N)cc1	127.0*	nt	-2.1
Cc1nn(C(C)(C)C)c(OC(=O)c2cccc(Br)c2)c1S(=O)(=O)c1ccccc1	119.2*	-0.2	-2.5
Cc1cc2ncn(CC(O)COc3ccc(C(C)C)cc3)c2cc1C (stereo not drawn)	?	0.1	-6.0
CC(=O)Oc1ccc2occ(C(=O)CCN(C)C)c2c1	140.4*	nt	-4.7
COc1ccc(CN(C)C[C@H]2Oc3ccc(NS(=O)(=O)c4ccc(OC)cc4)cc3C(=O)N([C@H](C)CO)C[C@@H]2C)cc1	14.5	nt	nt
